Source: PubChem BioAssay (several laboratories)
MITF act: MITF TRPM1 promoter activation in melanoma cells; SK-MEL-5 TRPM1-promoter luciferase, 24 h; % of positive control, neutral wells = 0; activation, % at 12.5 µM; 300,000 tested, 0.75% active; AID 588334;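 active means mean activation of at least 80% with every replicate also reaching 80%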
Wnt act: activators of Wnt/beta-catenin signaling; Wnt/beta-catenin reporter cell assay, activator, plate reader; activation, % at 9.35 µM; 300,000 tested, 1.2% active; AID 743398; in the data active means activation above about 30%, passing the limit was not always enough
A3A deaminase: inhibitors of human APOBEC3A DNA deaminase. recombinant A3A, FAM/TAMRA ssDNA deamination fluorescence. inhibition, % at 20 µM. 330,000 tested, 0.41% active. AID 493011;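 active means at least 40% inhibition at 20 µM here, with at most 30% in a related deaminase screen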
Target sequence (P31941 whole entry, looked up): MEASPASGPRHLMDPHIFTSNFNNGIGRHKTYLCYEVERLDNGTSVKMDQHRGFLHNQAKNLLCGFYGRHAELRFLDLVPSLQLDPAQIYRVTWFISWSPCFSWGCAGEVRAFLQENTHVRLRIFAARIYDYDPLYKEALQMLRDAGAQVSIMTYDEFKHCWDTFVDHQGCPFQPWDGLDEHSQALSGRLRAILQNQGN
esBAF inh: blocks esBAF chromatin remodeling in mouse ES cells; Bmi1-luciferase knock-in reporter, 24 h; 100% = twice the neutral-well signal; AID 602393; 350,000 tested, 2% active; reporter increase, % at 12.5 µM; in the data active means activation above about 40%;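 further: a rise in the Bmi1 reporter signal indicates esBAF inhibition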
APOBEC3G inh: APOBEC3G (human) deaminase inhibition; Q9HC16; recombinant A3G, ssDNA deamination FAM/TAMRA fluorescence; inhibition, % at 20 µM; 330,000 tested, 0.28% active; AID 493012;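 active means inhibition of at least 40% at 20 µM, with no more than 30% in the related APOBEC3A deaminase screen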
PHOSPHO1 inh: PHOSPHO1 (human) inhibition; Q8TCT1; recombinant PHOSPHO1, absorbance phosphatase assay; inhibition, % at 13.3 µM; 290,000 tested, 1.1% active; AID 1565; in the data active means inhibition above about 60%
Target sequence (Q8TCT1 whole entry, looked up): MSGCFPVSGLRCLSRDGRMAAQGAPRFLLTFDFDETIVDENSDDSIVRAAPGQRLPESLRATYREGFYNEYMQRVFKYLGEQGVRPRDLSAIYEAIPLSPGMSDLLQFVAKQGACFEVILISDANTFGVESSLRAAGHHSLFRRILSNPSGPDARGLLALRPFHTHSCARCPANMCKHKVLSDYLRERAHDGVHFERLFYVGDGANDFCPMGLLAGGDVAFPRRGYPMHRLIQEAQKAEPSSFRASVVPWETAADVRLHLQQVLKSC
Each line names hits and unclear results; the compound was inactive in the other large screens; ! = a repeat was not active. The list is not random: actives were taken first. Their share in the collection is about 3.6%.

COc1cccc(C(=O)Nc2nnc(-c3ccccc3)s2)c1OC	Wnt act 45.3
COc1ccc(N2CCN(C(=O)c3cc(=O)[nH]c4ccccc34)CC2)cc1	none
C[C@H]1CN([C@@H](C)CO)C(=O)Cc2cc(NC(=O)Cc3cn(C)c4ccccc34)ccc2O[C@@H]1CN(C)S(=O)(=O)c1ccccc1	none (no result: MITF act, Wnt act, A3A deaminase, APOBEC3G inh, PHOSPHO1 inh)
O=C(CSc1ccsc1[N+](=O)[O-])NCc1ccco1	Wnt act 33 (no result: esBAF inh)
COc1ccc(CN(C)C[C@@H]2Oc3c(NS(=O)(=O)c4ccc(F)cc4)cccc3C(=O)N([C@H](C)CO)C[C@@H]2C)cc1	none (no result: MITF act, Wnt act, A3A deaminase, APOBEC3G inh, PHOSPHO1 inh)
Cc1csc(NC(=O)c2ccc(N3CCCC3=O)cc2)n1	Wnt act 35 (no result: esBAF inh)
Cc1nn(-c2ccccc2)c(C)c1C(=O)OCC(=O)Nc1ccccc1F	MITF act 100, Wnt act 44 (no result: PHOSPHO1 inh)
O=C1C=C(N2CCOCC2)CO1	none (no result: PHOSPHO1 inh)
COc1ccccc1Nc1nc2ccccc2n1C	MITF act 92.2, esBAF inh 64.6
COc1ccc(N/C=C2/Sc3ccccc3NC2=O)cc1	esBAF inh 53
O=C(Nc1ccccc1N1CCCC1)c1ccc(N2CCCC2=O)cc1	none (no result: PHOSPHO1 inh)
COc1ccccc1-c1ccc([C@@H]2[C@H](CO)N3CCCCN(S(=O)(=O)c4cn(C)cn4)C[C@@H]23)cc1	none (no result: MITF act, Wnt act, A3A deaminase, APOBEC3G inh, PHOSPHO1 inh)
COc1ccc(CN(C)C[C@H]2Oc3ccc(NS(=O)(=O)c4cn(C)cn4)cc3CC(=O)N([C@H](C)CO)C[C@@H]2C)cc1	none (no result: MITF act, Wnt act, A3A deaminase, APOBEC3G inh, PHOSPHO1 inh)
C/C(N)=C(/C#N)C(=O)CSc1nnc(Nc2cccc(C)c2C)s1	esBAF inh 86!
C[C@H]1CCCCO[C@@H](CN(C)C(=O)NC2CCCCC2)[C@@H](C)CN([C@@H](C)CO)C(=O)c2cc(NC(=O)Nc3cccc4ccccc34)ccc2O1	none (no result: MITF act, Wnt act, A3A deaminase, APOBEC3G inh, PHOSPHO1 inh)
COc1ccc2cc(-c3[nH]ncc3CN3CCCCO3)ccc2c1	esBAF inh 56
O=C(c1ccc(Cl)c([N+](=O)[O-])c1)N(Cc1ccccc1)C1CCS(=O)(=O)C1 (stereo not given)	none (no result: esBAF inh)
CCCCCCC#Cc1ccc2c(c1)COc1c3ccccc3nn1-2	MITF act 83.8
COc1cc2c(cc1NCc1ccccn1)oc1ccccc12	esBAF inh 45
Cc1cccc(N2CC(=O)N(c3cccc(C)c3)CC2=O)c1	none (no result: esBAF inh)
O=C(C[C@@H]1C[C@@H]2c3cc(NC(=O)Nc4ccccc4F)ccc3O[C@@H]2[C@H](CO)O1)NCc1cc(F)ccc1F	none (no result: MITF act, Wnt act, A3A deaminase, APOBEC3G inh, PHOSPHO1 inh)
Cc1ccc(C(=O)NC2=NCCS2)cc1	Wnt act 49.7 (no result: MITF act, esBAF inh)
CCOC(=O)N1CCN(C(=O)c2cc(COc3c(F)cccc3F)on2)CC1	Wnt act 44.7, esBAF inh 57.8
Brc1cccc(Nc2nc(-c3cccnc3)cs2)c1	esBAF inh 49
C[C@@H]1CN([C@@H](C)CO)C(=O)Cc2cc(NC(=O)Cc3cn(C)c4ccccc34)ccc2O[C@H]1CN(C)S(=O)(=O)c1cn(C)cn1	none (no result: MITF act, Wnt act, A3A deaminase, APOBEC3G inh, PHOSPHO1 inh)
O=C(/C=C/c1ccccc1)Nc1cccc(C(=O)NCc2ccccc2)c1	none (no result: MITF act, A3A deaminase, esBAF inh, APOBEC3G inh, PHOSPHO1 inh)
Cc1ccnc(N2CCCC(C(=O)Nc3ccc(C)c(C)c3)C2)n1 (stereo not given)	none
FC(F)(F)Oc1ccccc1-c1nnc(-c2cccc(C(F)(F)F)c2)o1	none
COc1ccc(Cc2c(-c3ccc(F)cc3)nc3ccc(Cl)cn23)c(C)c1	esBAF inh 44 (no result: MITF act, A3A deaminase, APOBEC3G inh, PHOSPHO1 inh)
Cc1cc(=O)[nH]c(N=N/C(=N/Nc2ccc(O)cc2)c2ccccc2)n1	esBAF inh 49.4, PHOSPHO1 inh 92.1 (no result: Wnt act)
CCN(CCNC(=O)CN(C)S(=O)(=O)c1cccc2nsnc12)c1ccccc1	PHOSPHO1 inh 64.4 (no result: Wnt act)
C[C@@H]1CN([C@H](C)CO)S(=O)(=O)c2ccc(C#CC3CC3)cc2O[C@@H]1CN(C)C(=O)C1CCCCC1	none (no result: MITF act, Wnt act, A3A deaminase, APOBEC3G inh, PHOSPHO1 inh)
COc1ccc(/C=N/Nc2nc3ccccc3[nH]2)c(OC)c1OC	none
C[C@H](CO)N1C[C@H](C)[C@H](CN(C)C(=O)Nc2ccc3c(c2)OCO3)Oc2ccc(NC(=O)CCN3CCOCC3)cc2CC1=O	none (no result: MITF act, Wnt act, A3A deaminase, APOBEC3G inh, PHOSPHO1 inh)
CCCNC(=O)C[C@H]1CC[C@H]2[C@@H](COC[C@@H](O)CN2C(=O)Nc2ccc3c(c2)OCO3)O1	esBAF inh 40.7 (no result: MITF act, Wnt act, A3A deaminase, APOBEC3G inh, PHOSPHO1 inh)
O=C(CC(F)(F)F)N1C[C@H]2[C@@H](c3ccccc31)[C@H](CO)N2C(=O)C1CC1	none (no result: MITF act, Wnt act, A3A deaminase, APOBEC3G inh, PHOSPHO1 inh)
O=c1c2ccccc2oc2ccc(NCCCN3CCOCC3)cc12	MITF act 137
CN1CCN(C=NC2=NN(c3cccc(C(F)(F)F)c3)CC2)CC1	none (no result: Wnt act)
